Rows were chosen to be rich in hits. Some 20% of all compounds tested hit in one or more screens of this group.
Pf growth 96h: Primary qHTS for delayed death inhibitors of the malarial parasite plastid, 96 hour incubation. P. falciparum luciferase reporter growth, 96 h. Potency, µM (highest dose often 28.7 µM), inactives show top-dose activity change, negative = inhibition, usual class: inhibitors. 320,000 compounds, 6.9% hits; also: potency is read from the fitted curve at half-maximal effect; % is scaled to controls: 0 for no effect and ±100 for the full control effect
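Parasite growth measured via integrated firefly luciferase reporter in P. falciparum. Infected erythrocytes at 2% hematocrit, 0.05% parasitemia final were treated 96 hours at 37 C under 5% CO2, and luminescence was read.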
Shiga inhibitor: A qHTS for Small Molecule Inhibitors of Shiga Toxin; Vero cells, Shiga toxin protein synthesis inhibition reporter; inhibition, % at 38.7 µM; 290,000 compounds, 9.2% hits; AID 2315, 2010; in the data active = inhibition mostly above about 28%, no sharp cut-off; inactive = mostly below about 43%; also: 0% is about no effect
Pf growth 48h: Primary qHTS for delayed death inhibitors of the malarial parasite plastid, 48 hour incubation; Potency, µM (top dose mostly 28.7 µM), for the others: at the highest dose activity change, negative = inhibition, most hits filed as inhibitors; P. falciparum luciferase growth in erythrocytes, 48 h; 310,000 compounds, 5.9% hits; also: potency is read from the fitted curve at half-maximal effect; % is scaled to controls: 0 for no effect and ±100 for the full control effect
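Luciferase-expressing parasites in RBCs, 2% Hct / 0.1% parasitemia final; RPMI 1640 + 0.5% Albumax; 37 C, 5% CO2, one generation; luminescence read-out, lower signal = inhibition.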
CHX counter: Cycloheximide Counterscreen for Small Molecule Inhibitors of Shiga Toxin; max response, %; 300,000 compounds, 12% hits; cell reporter, cycloheximide protein synthesis inhibition counterscreen; AID 2314, 2010; in the data active = max response mostly above about 13%, no sharp cut-off; inactive = mostly below about 14%; also: read at 38.3 µM for the half of the compounds with a filed dose; 0% is about no effect
HCMV antiviral: qHTS Assay for inhibitors of the human cytomegalovirus (HCMV); AID 1259415, 2018; 410,000 compounds, 4.5% hits; HFF cells, HCMV-luciferase reporter, 72 h; stronger effect = lower value; activity change, negative = inhibition, % at 57.5 µM; in the data active = activity change below about -60%; inconclusive = no clear call, values can overlap the other calls; inactive = above about -39%; also: % is scaled to controls: 0 for no effect and ±100 for the full control effect
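Inhibition of viral replication was scored as loss of reporter luminescence in HFFs infected with HCMV-luciferase (MOI 1 PFU/cell) for 72 h; compounds tested at 2 doses, normalized to buffer and Salinomycin controls.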
Numbers without * were called inactive; ? = inconclusive; . = no result given. Unless noted, calls follow the shape of the dose curve; as a rule, active = well fitted inhibition curve with a large enough effect; inconclusive = small, poorly fitted or top-dose-only effect, or another doubt; inactive = no such curve, though single readings can be large or run the other way.

SMILES | Pf growth 96h | Shiga inhibitor | Pf growth 48h | CHX counter | HCMV antiviral
Cc1cc(=O)oc2cc(NC(=O)c3c(Cl)cnn3C)ccc12 | 67.6% | 22.1 | 29.2% | 6.4 | 7.1
Clc1ccc2nc(-c3ccc(Br)s3)cn2c1 | -18.9% | 41.5* | ? | 22.3* | 5.5
C=CCn1cc(/C=N/NC(=O)COc2cccc3cccnc23)c2ccccc21 | ? | 12.8 | -2.6% | 9.9 | -9.7
Cc1ccc2nc(-c3ccncc3)cc(C(=O)NCc3ccccc3F)c2c1 | 14.7µM* | -2.7 | ? | -3.9 | .
CCOC(=O)CSc1nc2ccccc2c(=O)n1CCc1ccc(OC)c(OC)c1 | . | . | . | . | 10.9
CCOc1ccc(C(=O)c2nc3c(n2O)CCCCC3)cc1 | 48.6% | 20.9 | 9.2% | 13.9 | 14.0
CC(C)=CCN1CCN(Cc2cc(C(C)C)n[nH]2)CC1CCO (centres undefined) | ? | -4.2 | 1.7% | -2.8 | 1.4
COC(=O)c1ccc(COC(=O)c2nn(C)c(=O)c3ccccc23)cc1 | 29.9% | 57.1 | 21.2% | 22.7* | 18.6
Cc1ccccc1OCC(=O)Nc1ccccc1C(=O)N1CCCCC1 | 10.4µM* | -3.8 | 6.5% | 15.8 | 20.0
Cc1ccc(S(=O)(=O)N2CCOC2CNC(=O)C(=O)NCCCN2CCOCC2)cc1 (centres undefined) | 2.8% | 11.5 | 124.2% | 2.6 | -61.2*
N#CCC(=O)Nc1ccc(C(=O)OCC(=O)c2ccc3c(c2)OCCO3)cc1 | 50.1% | 67.8* | 89.4% | 47.5* | -32.9
CCOc1ccc(C(=O)COc2ccc(NC(C)=O)cc2)cc1 | ? | 20.1 | . | 4.0 | 14.2
Cc1ccc(C(=O)OCc2cc(=O)n3nc(CC(C)C)sc3n2)cc1 | . | . | . | . | 2.9
COc1ccc(C[C@@H]2CN3C(=NC[C@@H]3C)N2C[C@H](C)NC(=O)c2ccc(C)c(Br)c2)cc1 | 2.62µM* | -7.3 | 8.28µM* | 1.3 | -32.6
C[C@@H](NC(=O)[C@@H]1Cc2ccccc2CN1)C(=O)Nc1ccc2c(c1)OCO2 | ? | 9.6 | 44.7% | 17.1* | 6.5
Clc1ccc(-c2cn(-c3ccc(Cl)cc3)c3[n+]2CCCCC3)cc1 | ? | -1.7 | ? | -1.2 | ?
CCC(=O)Nc1cccc(NC(=O)c2ccccc2Cl)c1 | ? | 5.8 | 10.6% | -3.2 | ?
Cc1ccccc1CSc1cn(CC(=O)N2CCCCC2)c2ccccc12 | . | . | . | . | 44.0
Cc1c(Cl)cccc1N1CC(c2nc3ccccc3n2Cc2ccccc2F)CC1=O (centres undefined) | . | . | . | . | -36.8
c1csc(Cc2nc3ccccc3[nH]2)c1 | 1.6% | 34.9 | 15.9% | 23.7* | 124.7
COc1ccc(CCC(=O)N/N=C(\C)c2ccc3c(c2)OCO3)cc1 | ? | -12.5 | 9.1% | 0.8 | 32.3
COc1ccc(CCNC(=O)CNC(=O)Cn2cnc3sc(C)c(C)c3c2=O)cc1OC | ? | 22.5 | 0.8% | -2.9 | -14.2
COCC(C)NC(=O)c1cc(S(=O)(=O)N2CCCCC2)ccc1N1CCOCC1 (centres undefined) | 5.2% | -4.4 | -6.0% | -2.0 | 18.8
Cc1cc(C)n(-c2ccc(F)cc2CN2CCN(C3CCCC3)C(CCO)C2)n1 (centres undefined) | 1.65µM* | -9.0 | 18.5% | -0.6 | -33.4
CC1CCCCN1S(=O)(=O)c1ccc(S(=O)(=O)N(Cc2ccccc2)Cc2ccco2)cc1 (centres undefined) | 10.4µM* | 16.1 | 10.4µM* | -3.2 | -19.8
SMILES | Pf growth 96h | Shiga inhibitor | Pf growth 48h | CHX counter | HCMV antiviral
Cn1cccc1C(=O)C(=O)Nc1cc(Cl)cc(Cl)c1 | ? | 23.4 | 103.2% | 7.8 | 32.6
O=C(CCc1nnc(-c2ccc3c(c2)OCO3)o1)N1CCC(c2ccc(F)cc2)C1 (centres undefined) | ? | 107.6* | 7.9% | 31.5* | 4.8
COc1ccc(NC(=O)c2ccc(NCCCN3CCOCC3)c([N+](=O)[O-])c2)cc1 | -2.7% | -7.9 | ? | 1.1 | -0.6
Cc1oc2ncn(CC(C)C)c(=O)c2c1C(=O)Nc1cc(F)ccc1F | . | . | . | . | 5.8
C#CCOc1ccc(-c2nnc(Nc3ccc(NC(C)=O)cc3)c3ccccc23)cc1 | . | . | . | . | -19.8
CC(CCc1ccccc1)NC(=O)COC(=O)c1ccc(NC(=O)CC#N)cc1 (centres undefined) | ? | -1.5 | 11.7µM* | -7.5 | 13.1
COc1ccc(OC)c(C(=O)COC(=O)c2c(OC)cccc2OC)c1 | -0.6% | -16.9 | -22.7% | -1.3 | 116.4
COC(=O)CCCNC(=O)c1ccc(OC2CCN(CCc3ccccc3)CC2)cc1 | 2.8% | 20.9 | 0.0% | 11.6 | -21.9
COc1ccc(S[C@]2(c3nc(C)no3)CC(=O)N[C@@H]2c2ccc(OC)cc2)cc1 | . | . | . | . | -2.3
COc1ccc2c(Sc3ccc(Cl)cc3)c(C(=O)NCCCN3CCCCC3)[nH]c2c1 | . | . | . | . | -19.0
O=C(CCc1ccccc1)Nc1ccc(F)cc1F | . | 66.8* | 62.2% | 23.4* | 23.0
COc1ccc(-c2cc(C(F)(F)F)nc(N3CCCCC3)n2)cc1OC | 75.4% | -3.8 | 3.29µM* | -1.8 | 4.2
CN1C/C(=C/c2ccsc2)C(=O)/C(=C/c2ccsc2)C1 | ? | 14.0 | 2.1% | 63.4* | -85.7*
CN(C)CCNC(=O)c1cccc2nc3cccc(F)c3nc12 | . | . | . | . | -98.8*
CC(C)C(=O)NC(Nc1cc(C(F)(F)F)ccc1Cl)C(Cl)(Cl)Cl (centres undefined) | 13.1µM* | -9.5 | ? | -1.5 | -1.5
CCN(Cc1cc(OC)c(OC)c(OC)c1)C(=S)Nc1cccc(SC)c1 | 10.4µM* | 10.2 | ? | -2.0 | -20.3
COc1ccc(C(=O)N2CCN(c3ccc(NC(=O)c4cccs4)cc3)CC2)cc1 | ? | -6.6 | ? | -3.0 | -67.8*
C=C(C(=O)c1ccccc1)C(C(=C)C(=O)c1ccccc1)c1ccc(OC)cc1 | ? | 10.8 | 2.08µM* | 1.6 | -99.8*
O=C(Cn1nnc2ccccc2c1=O)NCCc1ccccc1 | -23.6% | 25.2* | -7.1% | 15.3 | -30.1
COc1ccc(C(=O)NCC(=O)OCC(=O)N2CCCc3ccccc32)cc1 | 0.0% | -2.5 | 15.9% | -0.9 | -0.3
CCOc1ccc(CCNC(=O)c2ccc(CS(=O)Cc3ccccc3Cl)o2)cc1 (centres undefined) | -16.9% | 35.4 | -2.2% | 15.6* | -13.3
CCN(C(=O)COC(=O)c1ccc2[nH]c(C)c(C)c2c1)c1c(N)n(Cc2ccccc2)c(=O)[nH]c1=O | . | . | . | . | -27.0
COc1ccc(NC(=O)Cn2nnc(C(=O)NCc3cccs3)c2N)cc1Cl | 4.9% | -1.9 | 11.9% | -3.1 | -20.8
Cc1nc2ccn(Cc3ccco3)c(=O)c2cc1C(=O)N1CCN(c2ccc(F)cc2)CC1 | . | . | . | . | 45.2
Cc1cccc(OC(C)C(=O)Nc2cc(S(=O)(=O)N3CCCCC3)ccc2C)c1 (centres undefined) | ? | . | 9.28µM* | . | -33.5

Compound activity: PubChem, National Center for Advancing Translational Sciences (NCATS)
